Pin1 inh = inhibitors of human Pin1; Q13526; Potency, µM (series often up to 115 µM), for inactives: top-dose activity, negative = inhibition, usual class: inhibitors; Pin1 FP peptide displacement, HiFluor488, 10 min; actives 0.009% (n = 390,000); active = well fitted inhibition curve with a large enough effect in the polarisation, with a control signal flat, not every such curve was filed as active; inconclusive = small, poorly fitted or top-dose-only effect, or effect the other way, or a change in a side signal; inactive = no such curve, though single readings can be large or run the other way; the % refers to the polarisation; note: % is set by controls: 0 for no effect and ±100 for the full control effect
Target sequence (Q13526 whole entry, looked up): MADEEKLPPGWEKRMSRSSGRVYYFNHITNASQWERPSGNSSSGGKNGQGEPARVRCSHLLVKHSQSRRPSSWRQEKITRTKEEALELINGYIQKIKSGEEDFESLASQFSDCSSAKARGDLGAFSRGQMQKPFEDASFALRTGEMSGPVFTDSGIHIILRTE
VDR inh = blocks the human vitamin D receptor; P11473; VDR-SRC2-3 peptide fluorescence polarization, 2 h; Potency, µM, for the others: max response, negative = inhibition, actives largely listed as inhibitors; actives 0.93% (n = 400,000); AID 504847; note: % is set by controls: 0 for no effect and ±100 for the full control effect
Target sequence (P11473 whole entry, looked up): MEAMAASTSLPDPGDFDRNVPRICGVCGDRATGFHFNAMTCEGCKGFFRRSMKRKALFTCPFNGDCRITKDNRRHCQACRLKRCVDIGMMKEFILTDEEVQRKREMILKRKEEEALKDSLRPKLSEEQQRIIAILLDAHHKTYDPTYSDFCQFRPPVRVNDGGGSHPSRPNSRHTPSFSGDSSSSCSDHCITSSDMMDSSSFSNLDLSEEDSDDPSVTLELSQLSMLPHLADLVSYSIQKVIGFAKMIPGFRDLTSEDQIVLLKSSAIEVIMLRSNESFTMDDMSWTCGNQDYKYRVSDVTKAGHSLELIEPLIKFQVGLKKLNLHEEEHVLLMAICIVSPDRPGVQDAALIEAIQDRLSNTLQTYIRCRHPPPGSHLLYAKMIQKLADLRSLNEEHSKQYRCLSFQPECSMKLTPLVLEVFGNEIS
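Measured by FP: displacement of SRC2-3 coactivator peptide from VDR by library compounds, following a two-hour ambient incubation.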
TDP1 inh = TDP1 (human) enzyme inhibition. recombinant TDP1, AlphaScreen DNA substrate cleavage. Potency, µM (top dose mostly 130 µM), for inactives: top-dose activity change, negative = inhibition, usual class: inhibitors. actives 0.28% (n = 350,000). AID 485290; note: % is set by controls: 0 for no effect and ±100 for the full control effect; nearly all actives have a fitted effect of over 40% in size
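AlphaScreen read-out: signal falls as enzyme removes the 3' tyrosine-FITC from a 5'-biotinylated DNA oligo (15 nM, 5 min, RT). Enzyme was E. coli-made recombinant Tdp1 at 1 nM, exposed to compound for 15 min beforehand; beads 10 ug/ml, 10 min.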
PLK1 PBD block = inhibitors of human PLK1 polo-box domain binding. Plk1 PBD binding of FITC phosphopeptide, fluorescence polarization. Potency, µM, without a hit: max response, negative = inhibition, actives largely listed as inhibitors. actives 2.8% (n = 360,000). AID 720504; note: series mostly up to about 57 µM; % is set by controls: 0 for no effect and ±100 for the full control effect; nearly all actives have a fitted effect of over 65% in size
Tb PFK block = inhibitors of T. brucei phosphofructokinase. AID 485367. Potency, µM (series often up to 57.5 µM), for inactives: top-dose activity, negative = inhibition, hits mostly inhibitors. O15648. T. brucei PFK, ADP-Glo luminescence. actives 0.17% (n = 330,000);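 note: 0% = uninhibited 1x PFK enzyme wells and -100% = no-enzyme wells; nearly all actives have a fitted effect of over 60% in size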
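1.25 nM PFK with 0.5 mM F6P and 0.1 mM ATP in 0.1 M TEA pH 8.0, 5 mM MgCl2, incubated 45 min at room temperature; ADP measured by ADP-Glo luminescence; compounds titrated up to 57 uM.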
ASM inhibitor = human S-ASM enzyme inhibition; Potency, µM (doses to about 57.5 µM), inactives show at the highest dose activity change, negative = inhibition, usual class: inhibitors; P17405; AID 504937; placental ASM, HMU-PC fluorogenic substrate, 60 min; actives 0.006% (n = 340,000)
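HMU-PC0 cleavage (9 uM final) by human placental ASM, 60 min at 37 °C following 10 min compound exposure at RT; stopped at pH 10, fluorescence Ex 386/Em 447 nm.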
* marks the source's active call; other numbers are inactive results; i = inactive; ? = inconclusive; · = no result given; [ ] = another dose, or the depositor's remark. The list is not random: actives were taken first. Their share in the collection is about 3.1%. Unless noted, calls come from the whole dose curve; as a rule, active = well fitted curve in the direction sought with a large enough effect; inconclusive = small, poorly fitted or top-dose-only effect, or another doubt; inactive = no such curve, though single readings can be large; an effect the other way counts as inactive or inconclusive. Potency is the fitted concentration of half-maximal effect.

SMILES	Pin1 inh	VDR inh	TDP1 inh	PLK1 PBD block	Tb PFK block	ASM inhibitor
COc1cc(NC(=O)CSc2cc(=O)n(C)c3ccccc23)cc(OC)c1OC	0%	-14%	0%	·	·	·
Cc1cccc(NC(=O)c2oc3ccc(S(=O)(=O)N(C)C4CCCCC4)cc3c2C)c1C	5%	-12%	5%	·	·	·
N#CC1=C2SCN(C3CCCCC3)CN2C(=O)CC1c1c(F)cccc1Cl (stereo unspecified)	7%	20µM*	0%	·	·	·
Fc1ccc(-n2c(=S)[nH]c3cccnc32)cc1	-5%	-15%	·	12µM*	-17%	13%
CC(C)(C)NC(=O)Nc1ccc(Cn2cc(C(F)(F)F)ccc2=O)cc1	-2%	-29%	0%	24µM*	0%	-3%
Cc1cc(C)nc(SCC(=O)NC2=NN=C(c3ccc(Br)cc3)CS2)n1	1%	45µM*	4%	-18%	2%	-11%
COc1ccc(C=NNC(=O)CCCCC(=O)NN=Cc2ccc(OC)cc2)cc1	-3%	2%	·	-1%	·	-1%
N#C/C(=C\c1cccc(O)c1)C(=O)N1CCCCC1	1%	-23%	·	-8%	1%	1%
Cn1ccc2cc(-c3ccc4ncnc(NCc5cccnc5)c4c3)ccc21	·	·	·	·	-1%	·
CCCNc1nc(C#N)nc(Nc2ccccc2)n1	0%	·	6%	·	·	·
CCC(C)n1c(OC)nc2c1c(=O)n(C)c(=O)n2C (stereo unspecified)	-6%	?	0%	2.7µM*	0%	-2%
COC(=O)COc1cccc(NC(=O)c2ccc(C)cc2)c1	-10%	5%	0%	-8%	-2%	-1%
O=C(Nc1c(C(=O)N2CCN(c3ccccc3)CC2)oc2ccccc12)c1ccc(Br)o1	-3%	18%	6%	·	·	·
CN(C)/C=C1\C(=O)ON=C1c1ccccc1	-2%	-18%	1%	-7%	-3%	2%
CCCCc1nc2c(c3c1C[C@H](C)OC3)CN(S(=O)(=O)c1ccc(NC(C)=O)cc1)CC2	·	·	6%[12.3 µM]	·	·	·
COc1ccccc1CNC(=O)Cn1c(=O)nc(-c2ccccc2F)c2cc(Cl)ccc21	-7%	10%	1%	·	·	·
Cc1ccccc1C(=O)Nc1sc2c(c1C(=O)O)CCC2	-1%	14%	3%	-7%	2%	0%
CCC(CC)c1nnc(NC(=O)c2ccc3c(c2)OCO3)s1	-2%	79µM*	9%	27µM*	?	0%
O=C1NC(=S)S/C1=C\c1ccc(SCc2ccccc2)o1	?	?	3%	27µM*	13%	-20%
CC(=O)c1cccc(Nc2nc(-c3sc(C)nc3C)cs2)c1	1%	1%	2%	0%	3%	-13%
CS(=O)(=O)N1CCN(c2nc(-c3cccs3)nc3ccccc23)CC1	5%	-3%	2%	·	·	·
O=[N+]([O-])c1cccnc1Oc1cc(Cl)c(Cl)cc1Cl	·	·	·	17µM*	·	·
CC(C)c1nn2c(N)c(/C=C3\C=Nc4ccccc43)c(=O)nc2s1	?	16%	·	-17%	19%	-11%
CCOC(=O)c1c(NC(=O)CSc2nnc(-c3ccco3)o2)sc(C(C)=O)c1C	76%	17%	4%	14%	·	-7%
CC(C)OCCCN(Cc1ccco1)C(=O)c1cc2c(s1)-c1ccccc1OC2	8%	4%	-14%	·	·	·
SMILES	Pin1 inh	VDR inh	TDP1 inh	PLK1 PBD block	Tb PFK block	ASM inhibitor
CC1Sc2ccc(S(=O)(=O)CCC(=O)Nc3ccccc3Cl)cc2NC1=O (stereo unspecified)	4%	-19%	1%	27µM*	1%	0%
Cc1cccc[n+]1CC(=O)c1ccc2c(c1)OCCO2	-7%	-22%	0%	27µM*	-1%	0%
Cc1ccc(NS(=O)(=O)c2ccc3[nH]c(=O)oc3c2)c(C)c1	-1%	?	2%	30µM*	2%	-1%
COc1ccc2c(c1)c1c(c(=O)n(-c3cccc(Cl)c3)c(=O)n1CC(=O)N1CCCC1)n2C	-1%	8%	3%	·	·	·
COc1cc(NC(=O)CN(C)Cc2cccc(F)c2)c(C)cc1[N+](=O)[O-]	-10%	?	-1%	27µM*	-1%	0%
Cc1cc2nc3c(nc2cc1C)C(O)=C3O	-1%	-20%	·	8.4µM*	1%	-1%
COc1ccc(Nc2c3c(nc4ccc(NC(=O)c5cc(Cl)ccc5OC)cc24)CCCC3)cc1OC	15%	11%	6%	·	·	·
CC(C)Cn1nc(NC(=O)C2CCCO2)c2cc3ccccc3nc21 (stereo unspecified)	2%	-12%	-5%	30µM*	1%	i
CCc1nnc(NC(=O)CSc2nnc(-c3ccccc3O)o2)s1	13%	-16%	7%	24µM*	-2%	3%
Cc1cc(SCC(=O)c2ccc(Cl)cc2)nc(=O)[nH]1	8%	?	4%	24µM*	13%	13%
N=C1/C(=C/c2cccs2)C(=O)N=C2SN=C(SCc3ccccc3)N12	-7%	12%	7%	27µM*	-1%	-22%
CC(NC(=O)Cc1ccc(-c2ccccc2)cc1)c1ccccc1 (stereo unspecified)	?	?	2%	27µM*	-4%	-2%
CCn1c(=O)c(=O)[nH]c2cc(C(=O)NC3CCCC3)ccc21	-8%	?	-1%	30µM*	4%	-1%
CCON1C(=O)C2(CCCCC2)C(=O)C12C=CCCC2 (stereo unspecified)	-1%	-6%	·	-3%	·	1%
COc1ccc(/C=C/C(=O)Nc2nc(C)cc(C)n2)cc1OC	-4%	-19%	-6%	30µM*	19%	29%
O=C(CCCN1C(=O)/C(=C\c2ccco2)SC1=S)Nc1ccc(O)cc1C(=O)O	?	?	5%	17µM*	-8%	-4%
O=C(/C=C/c1ccco1)Nc1cccc(C(=O)Nc2ccccc2C(=O)O)c1	?	?	40µM*	21µM*	17%	11%
CCOC(=O)C(NC(C)=O)(Nc1ccc(S(=O)(=O)Nc2ncccn2)cc1)C(F)(F)F (stereo unspecified)	-3%	?	2%	30µM*	1%	1%
O=C(CN1C(=O)/C(=C/c2ccco2)SC1=S)NC1CCS(=O)(=O)C1 (stereo unspecified)	?	-12%	·	30µM*	?	-12%
Cc1ccc2onc(CC(=O)N3CCN(c4cc(Cl)ccc4C)CC3)c2c1	2%	4%	4%	·	·	·
CCCn1c(CCC(=O)O)ccc1-c1ccccc1	3%	?	6%	12µM*	-3%	84%
O=C(Cn1ncc2c([nH]c3ccccc32)c1=O)N1CCN(c2ccccc2F)CC1	-11%	-8%	-5%	27µM*	-19%	0%
S=C(NCCCc1cnc[nH]1)NCCCN(Cc1ccc(Cl)cc1)c1cc(-c2ccccc2)ccn1	?	-3%	·	·	·	·
O=C(O)/C(CC(=O)c1ccc(Cl)cc1)=N/Nc1ccc([N+](=O)[O-])cc1[N+](=O)[O-]	·	-27%	·	24µM*	10%	-17%
COC(=O)c1c(SCC(=O)Nc2ccccc2OC)[nH]c2ccccc2c1=O	3%	13%	0%	·	·	·
